From the supplement of paper PMC10849652
Of roughly 8,800 targets only a part is listed; those with a hit were picked by preference. About 0.5% of all pairs of compound and target were hits.

Legend:
Test in all cases: log2 fold change, soluble protein after heating vs DMSO (PISA); higher = thermal stabilisation; K562 lysate, 10 uM; active = over 0.2 and 3.5 SD of the protein, either way, in both replicates (recomputed)
erlotinib = compound: C#Cc1cccc(Nc2ncnc3cc(OCCOC)c(OCCOC)cc23)c1 [erlotinib]
In short: (§1)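 Soluble protein was defined as the supernatant remaining after 21,000xg for 90 min, following pooling of heated aliquots and adjustment to 0.5% NP-40 at 4°C. Before that, crude K562 extract at 1 mg/mL protein in PBS pH 7.4 with 1 mM MgCl2 was treated with 10 μM compound for 30 min and heated for 3 min across 48°C-58°C. Quantification used TMTpro 16plex LC-MS/MS with channel sums equalised, and values are log-two fold changes in thermal stability relative to solvent controls from duplicates.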

[1] = compound: C/C(=N\NC(=O)C1=CC(=CC=C1)S(=O)(=O)N2CCOCC2)/C3=C(C=CC(=C3)Cl)O
In short: as §1

[2] = compound: C1=CC(=CC=C1C2=NC3=C(N2)C=C(C=C3)C(=O)N)OC4=CC=C(C=C4)Cl
In short: as §1

[3] = compound: C1=CC2=C(C=CC(=C2)/C=C\3/C(=O)NC(=NCC4=CC=CS4)S3)N=C1
In short: as §1

[4] = compound: C1=CC2=NC=CN=C2C=C1/C=C/3\C(=O)NC(=O)S3
In short: as §1

[5] = compound: C1=CC=C(C=C1)C2=NC(=C(N2)C3=CC=NC=C3)C4=CC(=C(C=C4)Cl)O
In short: as §1

[6] = compound: C1=CC=C2C(=C1)C3=NNC4=CC=CC(=C43)C2=O
In short: as §1

[7] = compound: C1CCN(C1)C(=O)NC2=CC=CC(=C2)NC3=NC=C(C(=N3)NCCC4=CN=CN4)Br
In short: as §1

[8] = compound: C1CN(CCC1(CC2=CC=C(C=C2)Cl)N)C3=NC=NC4=C3C=CN4
In short: as §1

IRAK-1-4 Inhibitor I = compound: C1COCCN1CCN2C3=CC=CC=C3N=C2NC(=O)C4=CC(=CC=C4)[N+](=O)[O-] [IRAK-1-4 Inhibitor I]
In short: as §1

ibrutinib = compound: C=CC(=O)N1CCC[C@@H](n2nc(-c3ccc(Oc4ccccc4)cc3)c3c(N)ncnc32)C1 [ibrutinib]
In short: as §1

[9] = compound: CC(=O)c1cnc2ccc(-c3cc(Cl)c(O)c(Cl)c3)nc2c1N[C@H]1CC[C@H](CN(C)C)CC1
In short: as §1

ralimetinib = compound: CC(C)(C)Cn1c(N)nc2ccc(-c3[nH]c(C(C)(C)C)nc3-c3ccc(F)cc3)nc21 [ralimetinib]
In short: as §1

[10] = compound: CC(C)(O)CC(=O)NCCn1ccc2ncnc(Nc3ccc(Oc4cccc(C(F)(F)F)c4)c(Cl)c3)c21
In short: as §1

[11] = compound: CC(C)C1=C2N=C(C=C(N2N=C1)NCC3=CC=CC=C3)NCCCCCCN
In short: as §1

[12] = compound: CC1=C(C(CC(=O)N1)C2=CC=C(C=C2)C(F)(F)F)C(=O)NC3=C(C=C4C(=C3)C=NN4)F
In short: as §1

[13] = compound: CC1=C(C2=C(C=C1)C(=O)C3=CC=CC=C3N2CCCN)C
In short: as §1

[14] = compound: CC1=C(C=C(C=C1)NC(=O)C2=CC(=CC=C2)C(C)(C)C#N)NC3=CC4=C(C=C3)N=CN(C4=O)C
In short: as §1

[15] = compound: CC1=C(C=C(C=C1)NC(=O)C2=CC(=CC=C2)N(C)C)NC(=O)C3=CC=C(C=C3)O
In short: as §1

[16] = compound: CC1=CC=C(C=C1)SC2=C3C=C(SC3=CN=C2)C(=O)N
In short: as §1

Measured: log2 fold change

SYF2 (UniProt O95926)
Sequence of UniProt O95926 (O95926 whole entry, looked up): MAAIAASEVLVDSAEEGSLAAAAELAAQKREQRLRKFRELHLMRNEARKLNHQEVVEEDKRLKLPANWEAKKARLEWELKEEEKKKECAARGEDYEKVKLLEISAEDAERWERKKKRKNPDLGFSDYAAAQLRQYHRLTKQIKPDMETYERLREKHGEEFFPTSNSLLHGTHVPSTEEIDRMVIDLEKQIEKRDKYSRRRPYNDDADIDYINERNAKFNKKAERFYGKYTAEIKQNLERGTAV
inactive: erlotinib 0 | [1] 0.043 | [2] 0.037 | [3] -0.025 | [4] -0.015 | [5] 0.037 | [6] 0.063 | [7] -0.048 | [8] 0 | IRAK-1-4 Inhibitor I -0.057 | ibrutinib 0.094 | [9] 0.023 | ralimetinib -0.019 | [10] 0.001 | [11] -0.02 | [12] -0.027 | [13] -0.122 | [14] 0.037 | [15] 0.066 | [16] -0.061

SLC29A2 (UniProt Q14542)
Sequence of UniProt Q14542 (Q14542 whole entry, looked up): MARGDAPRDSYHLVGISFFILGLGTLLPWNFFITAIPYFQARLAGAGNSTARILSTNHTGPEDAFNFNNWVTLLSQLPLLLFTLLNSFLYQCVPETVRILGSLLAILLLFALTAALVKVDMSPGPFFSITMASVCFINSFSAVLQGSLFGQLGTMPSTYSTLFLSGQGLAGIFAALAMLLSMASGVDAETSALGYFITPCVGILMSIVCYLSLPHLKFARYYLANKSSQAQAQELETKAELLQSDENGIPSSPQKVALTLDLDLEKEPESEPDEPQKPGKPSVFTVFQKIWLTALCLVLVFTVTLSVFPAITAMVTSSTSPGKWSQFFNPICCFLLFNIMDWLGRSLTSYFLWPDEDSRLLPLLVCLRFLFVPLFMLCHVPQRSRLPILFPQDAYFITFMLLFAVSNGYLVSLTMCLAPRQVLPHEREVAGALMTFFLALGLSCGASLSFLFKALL
inactive: erlotinib -0.147 | [1] 0.016 | [2] -0.04 | [3] 0.013 | [4] -0.028 | [5] -0.033 | [6] 0.018 | [7] 0.018 | [8] 0.085 | IRAK-1-4 Inhibitor I 0.102 | ibrutinib 0.035 | [9] 0.045 | ralimetinib 0.082 | [10] -0.036 | [11] 0.043 | [12] -0.001 | [13] -0.011 | [14] 0.041 | [15] 0.072 | [16] 0.006

SUZ12 (UniProt Q15022)
inactive: erlotinib 0.024 | [1] -0.077 | [2] -0.018 | [3] 0.007 | [4] 0.004 | [5] 0.034 | [6] -0.079 | [7] -0.038 | [8] -0.021 | IRAK-1-4 Inhibitor I 0.02 | ibrutinib -0.043 | [9] 0.013 | ralimetinib 0.003 | [10] -0.036 | [11] 0.007 | [12] -0.023 | [13] -0.09 | [15] 0.048 | [16] -0.01
active: [14] 0.289

STK11IP (UniProt Q8N1F8)
Sequence of UniProt Q8N1F8 (Q8N1F8 whole entry, looked up): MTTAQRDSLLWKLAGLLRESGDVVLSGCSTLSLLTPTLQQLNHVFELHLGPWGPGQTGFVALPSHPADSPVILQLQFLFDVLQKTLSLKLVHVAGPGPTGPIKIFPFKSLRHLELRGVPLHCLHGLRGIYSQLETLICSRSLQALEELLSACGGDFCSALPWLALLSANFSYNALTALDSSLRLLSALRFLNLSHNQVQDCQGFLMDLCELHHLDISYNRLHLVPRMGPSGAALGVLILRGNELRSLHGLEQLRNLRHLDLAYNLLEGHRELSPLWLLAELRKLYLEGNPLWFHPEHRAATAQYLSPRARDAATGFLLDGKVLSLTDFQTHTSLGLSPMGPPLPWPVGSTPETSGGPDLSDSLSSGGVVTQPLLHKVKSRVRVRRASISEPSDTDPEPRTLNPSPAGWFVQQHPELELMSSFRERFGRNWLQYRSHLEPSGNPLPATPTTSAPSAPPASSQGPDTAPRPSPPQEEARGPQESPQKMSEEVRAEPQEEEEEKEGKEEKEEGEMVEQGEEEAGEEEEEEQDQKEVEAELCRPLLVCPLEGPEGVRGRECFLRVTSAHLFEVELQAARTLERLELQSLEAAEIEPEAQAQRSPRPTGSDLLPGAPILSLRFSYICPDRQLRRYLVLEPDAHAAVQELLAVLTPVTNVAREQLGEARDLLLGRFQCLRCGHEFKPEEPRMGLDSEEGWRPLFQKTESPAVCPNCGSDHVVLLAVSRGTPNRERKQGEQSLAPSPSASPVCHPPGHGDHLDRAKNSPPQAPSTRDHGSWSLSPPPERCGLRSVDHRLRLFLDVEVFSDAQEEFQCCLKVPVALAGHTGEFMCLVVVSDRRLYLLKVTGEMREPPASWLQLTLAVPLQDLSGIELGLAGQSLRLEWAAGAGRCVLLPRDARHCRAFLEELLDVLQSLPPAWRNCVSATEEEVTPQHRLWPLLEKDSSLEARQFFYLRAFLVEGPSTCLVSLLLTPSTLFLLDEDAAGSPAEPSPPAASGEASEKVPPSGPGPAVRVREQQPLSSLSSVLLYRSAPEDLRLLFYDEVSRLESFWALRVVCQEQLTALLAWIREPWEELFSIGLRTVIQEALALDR
inactive: erlotinib 0.015 | [1] 0.008 | [2] -0.002 | [3] -0.071 | [4] 0.007 | [5] -0.007 | [6] 0.025 | [7] -0.029 | [8] 0.033 | IRAK-1-4 Inhibitor I 0.053 | ibrutinib -0.016 | [9] -0.024 | ralimetinib 0.044 | [10] -0.055 | [11] 0 | [12] 0.046 | [13] 0.024 | [14] -0.009 | [15] 0 | [16] 0.015

STK36 (UniProt Q9NRP7)
inactive: erlotinib 0.114 | [1] -0.06 | [2] 0.251 | [3] -0.199 | [4] -0.169 | [5] -0.075 | [6] -0.241 | [7] -0.049 | [8] 0.185 | IRAK-1-4 Inhibitor I 0.205 | ibrutinib 0.019 | [9] -0.182 | ralimetinib -0.087 | [10] -0.416 | [11] 0.071 | [12] -0.058 | [13] -0.176 | [14] 0.408 | [15] -0.004 | [16] -0.097

SHCBP1 (UniProt Q8NEM2)
Sequence of UniProt Q8NEM2 (Q8NEM2 whole entry, looked up): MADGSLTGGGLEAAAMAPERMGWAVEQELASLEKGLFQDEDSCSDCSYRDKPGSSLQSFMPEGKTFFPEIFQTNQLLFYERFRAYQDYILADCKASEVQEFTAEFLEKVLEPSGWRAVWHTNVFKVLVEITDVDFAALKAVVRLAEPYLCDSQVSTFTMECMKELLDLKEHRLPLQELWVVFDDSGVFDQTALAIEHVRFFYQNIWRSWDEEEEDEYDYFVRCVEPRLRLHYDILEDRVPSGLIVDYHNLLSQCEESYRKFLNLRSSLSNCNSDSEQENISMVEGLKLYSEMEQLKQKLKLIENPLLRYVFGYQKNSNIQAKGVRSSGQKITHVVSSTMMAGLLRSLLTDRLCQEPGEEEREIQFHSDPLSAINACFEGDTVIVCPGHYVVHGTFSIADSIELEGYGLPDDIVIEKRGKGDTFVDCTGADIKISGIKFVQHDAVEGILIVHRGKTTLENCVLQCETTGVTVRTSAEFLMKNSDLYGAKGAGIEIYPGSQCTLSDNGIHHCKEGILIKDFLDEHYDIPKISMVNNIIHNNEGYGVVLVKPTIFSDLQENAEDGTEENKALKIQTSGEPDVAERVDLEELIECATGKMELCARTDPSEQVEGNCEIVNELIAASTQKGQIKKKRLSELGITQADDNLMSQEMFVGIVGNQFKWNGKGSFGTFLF
inactive: erlotinib 0.034 | [1] 0.01 | [2] -0.035 | [3] -0.023 | [4] 0.007 | [5] 0.032 | [6] 0.005 | [7] 0.014 | [8] -0.014 | IRAK-1-4 Inhibitor I 0.018 | ibrutinib -0.04 | [9] 0.023 | ralimetinib 0.026 | [10] 0.031 | [11] 0.012 | [12] 0.009 | [13] 0.002 | [14] -0.008 | [15] 0.056 | [16] -0.041

SF3B6 (UniProt Q9Y3B4)
Sequence of UniProt Q9Y3B4 (Q9Y3B4 whole entry, looked up): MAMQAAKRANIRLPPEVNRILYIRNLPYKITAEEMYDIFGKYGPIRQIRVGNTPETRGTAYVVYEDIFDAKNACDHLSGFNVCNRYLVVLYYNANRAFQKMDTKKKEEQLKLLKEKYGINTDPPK
inactive: erlotinib 0.011 | [1] 0.047 | [2] 0 | [3] 0.001 | [4] 0.043 | [5] 0.034 | [6] 0.044 | [7] 0.004 | [8] -0.034 | IRAK-1-4 Inhibitor I -0.024 | ibrutinib 0.036 | [9] 0.004 | ralimetinib -0.001 | [10] -0.017 | [11] -0.002 | [12] 0.043 | [13] 0.003 | [14] 0.002 | [15] 0.024 | [16] -0.007

SPATA5 (UniProt Q8NB90)
inactive: erlotinib 0.04 | [1] 0.025 | [2] -0.006 | [3] 0.025 | [4] -0.042 | [5] 0.042 | [6] 0.015 | [7] 0.017 | [8] 0.017 | IRAK-1-4 Inhibitor I 0.016 | ibrutinib 0.013 | [9] -0.002 | ralimetinib 0.047 | [10] 0.025 | [11] 0.02 | [12] -0.009 | [13] 0.009 | [14] 0.002 | [15] 0.042 | [16] 0.012

SRSF7 (UniProt Q16629)
Sequence of UniProt Q16629 (Q16629 whole entry, looked up): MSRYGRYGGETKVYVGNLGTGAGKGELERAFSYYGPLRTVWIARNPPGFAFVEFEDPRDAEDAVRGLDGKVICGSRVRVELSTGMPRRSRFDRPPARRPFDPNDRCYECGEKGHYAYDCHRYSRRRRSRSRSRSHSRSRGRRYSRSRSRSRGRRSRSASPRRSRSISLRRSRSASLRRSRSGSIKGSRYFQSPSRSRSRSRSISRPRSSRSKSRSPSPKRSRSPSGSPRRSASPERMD
inactive: erlotinib 0.019 | [1] -0.068 | [2] -0.043 | [3] 0.002 | [4] -0.066 | [5] -0.02 | [6] -0.016 | [7] 0.032 | [8] 0.008 | IRAK-1-4 Inhibitor I -0.03 | ibrutinib -0.114 | [9] -0.071 | ralimetinib 0.074 | [10] -0.004 | [11] 0 | [12] -0.005 | [13] -0.023 | [14] -0.037 | [15] 0.02 | [16] -0.079

STK38 (UniProt Q15208)
Sequence of UniProt Q15208 (Q15208 whole entry, looked up): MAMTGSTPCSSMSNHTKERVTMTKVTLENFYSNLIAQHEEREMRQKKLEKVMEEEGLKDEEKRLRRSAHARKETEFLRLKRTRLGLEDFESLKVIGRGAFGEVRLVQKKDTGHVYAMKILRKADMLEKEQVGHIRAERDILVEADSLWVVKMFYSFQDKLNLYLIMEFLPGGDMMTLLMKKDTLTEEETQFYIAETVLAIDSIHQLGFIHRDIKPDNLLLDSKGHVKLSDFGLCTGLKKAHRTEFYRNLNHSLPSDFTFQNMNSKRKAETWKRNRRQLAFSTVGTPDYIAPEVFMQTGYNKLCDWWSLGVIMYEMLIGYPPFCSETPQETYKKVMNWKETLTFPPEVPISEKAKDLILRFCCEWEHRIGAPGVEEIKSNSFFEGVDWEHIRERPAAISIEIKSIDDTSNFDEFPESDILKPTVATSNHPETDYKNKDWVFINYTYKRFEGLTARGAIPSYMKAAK
inactive: erlotinib -0.018 | [1] -0.029 | [2] -0.063 | [3] -0.005 | [4] 0.038 | [5] 0.029 | [6] 0.176 | [7] -0.002 | [8] 0.055 | IRAK-1-4 Inhibitor I -0.006 | ibrutinib 0.008 | ralimetinib 0.036 | [10] 0.048 | [11] 0.025 | [12] 0.006 | [13] 0.017 | [14] 0.014 | [15] -0.003 | [16] 0.002
active: [9] 0.361

SLC39A11 (UniProt Q8N1S5)
inactive: erlotinib -0.093 | [1] 0.116 | [2] -0.047 | [3] -0.139 | [4] -0.071 | [5] 0.05 | [6] 0.062 | [8] 0.058 | IRAK-1-4 Inhibitor I -0.053 | ibrutinib -0.065 | [9] -0.008 | ralimetinib -0.136 | [10] -0.042 | [11] -0.023 | [12] 0.051 | [13] 0.16 | [14] -0.074 | [15] -0.089 | [16] 0.001
active: [7] 0.385

SLC26A6 (UniProt Q9BXS9)
inactive: erlotinib -0.04 | [1] -0.117 | [2] 0.024 | [3] -0.018 | [4] -0.044 | [5] 0.032 | [6] -0.114 | [7] -0.13 | [8] 0.087 | IRAK-1-4 Inhibitor I -0.062 | ibrutinib -0.242 | [9] 0.018 | ralimetinib 0.019 | [10] -0.056 | [11] -0.05 | [12] -0.157 | [13] -0.022 | [14] 0.017 | [15] 0.033 | [16] -0.056

TADA3 (UniProt O75528)
inactive: erlotinib 0.02 | [1] -0.046 | [2] 0.032 | [3] -0.073 | [4] -0.04 | [5] 0.048 | [6] 0.009 | [7] -0.058 | [8] 0.053 | IRAK-1-4 Inhibitor I 0.018 | ibrutinib 0.032 | [9] 0 | ralimetinib -0.013 | [10] -0.022 | [11] 0.018 | [12] -0.003 | [13] -0.005 | [14] 0.054 | [15] 0.024 | [16] -0.011

SPIRE1 (UniProt Q08AE8)
inactive: erlotinib -0.062 | [1] 0.054 | [2] -0.032 | [3] 0.068 | [4] -0.067 | [5] 0.027 | [6] 0.022 | [7] 0.013 | [8] -0.024 | IRAK-1-4 Inhibitor I -0.032 | ibrutinib 0.082 | [9] -0.031 | ralimetinib -0.028 | [10] 0.011 | [11] -0.014 | [12] -0.069 | [13] 0.002 | [14] 0.014 | [15] 0.016 | [16] -0.05

SMC3 (UniProt Q9UQE7)
Sequence of UniProt Q9UQE7 (Q9UQE7 whole entry, looked up): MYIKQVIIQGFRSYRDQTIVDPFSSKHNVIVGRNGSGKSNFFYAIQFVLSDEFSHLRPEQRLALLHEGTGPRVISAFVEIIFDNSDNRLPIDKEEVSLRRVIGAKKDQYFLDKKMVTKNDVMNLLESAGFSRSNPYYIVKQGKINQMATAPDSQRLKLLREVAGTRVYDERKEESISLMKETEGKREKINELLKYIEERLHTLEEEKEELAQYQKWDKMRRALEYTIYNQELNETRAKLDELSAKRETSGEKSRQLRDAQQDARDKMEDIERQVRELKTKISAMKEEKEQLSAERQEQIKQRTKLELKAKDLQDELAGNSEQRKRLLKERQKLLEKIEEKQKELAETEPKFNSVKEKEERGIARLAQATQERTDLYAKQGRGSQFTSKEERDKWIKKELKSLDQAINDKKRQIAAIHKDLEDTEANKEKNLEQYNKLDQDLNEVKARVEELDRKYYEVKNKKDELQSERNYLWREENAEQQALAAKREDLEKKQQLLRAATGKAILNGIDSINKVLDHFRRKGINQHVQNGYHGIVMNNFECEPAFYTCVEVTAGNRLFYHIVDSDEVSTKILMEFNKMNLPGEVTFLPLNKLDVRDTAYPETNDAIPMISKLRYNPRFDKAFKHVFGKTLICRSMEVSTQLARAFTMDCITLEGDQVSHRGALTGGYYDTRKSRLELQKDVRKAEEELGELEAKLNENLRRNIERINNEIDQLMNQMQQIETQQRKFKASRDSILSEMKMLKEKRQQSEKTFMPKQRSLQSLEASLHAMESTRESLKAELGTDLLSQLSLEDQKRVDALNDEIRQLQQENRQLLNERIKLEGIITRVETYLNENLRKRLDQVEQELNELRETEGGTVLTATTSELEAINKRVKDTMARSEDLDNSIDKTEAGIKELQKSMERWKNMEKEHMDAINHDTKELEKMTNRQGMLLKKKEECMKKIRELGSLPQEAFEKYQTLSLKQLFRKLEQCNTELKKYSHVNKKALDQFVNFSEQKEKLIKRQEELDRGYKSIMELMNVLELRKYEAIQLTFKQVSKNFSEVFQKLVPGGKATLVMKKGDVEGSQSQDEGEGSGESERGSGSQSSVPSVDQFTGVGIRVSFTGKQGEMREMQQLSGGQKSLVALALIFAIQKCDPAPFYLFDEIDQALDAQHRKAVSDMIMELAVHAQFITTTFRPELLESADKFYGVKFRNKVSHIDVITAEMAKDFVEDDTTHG
inactive: erlotinib -0.01 | [1] 0.018 | [2] -0.004 | [3] 0.018 | [4] -0.013 | [5] 0.002 | [6] 0.023 | [7] -0.007 | [8] -0.016 | IRAK-1-4 Inhibitor I -0.009 | ibrutinib 0.002 | [9] -0.001 | ralimetinib -0.023 | [10] 0.003 | [11] -0.002 | [12] -0.004 | [13] 0.01 | [14] -0.014 | [15] 0.011 | [16] 0.01

SMAP2 (UniProt Q8WU79)
Sequence of UniProt Q8WU79 (Q8WU79 whole entry, looked up): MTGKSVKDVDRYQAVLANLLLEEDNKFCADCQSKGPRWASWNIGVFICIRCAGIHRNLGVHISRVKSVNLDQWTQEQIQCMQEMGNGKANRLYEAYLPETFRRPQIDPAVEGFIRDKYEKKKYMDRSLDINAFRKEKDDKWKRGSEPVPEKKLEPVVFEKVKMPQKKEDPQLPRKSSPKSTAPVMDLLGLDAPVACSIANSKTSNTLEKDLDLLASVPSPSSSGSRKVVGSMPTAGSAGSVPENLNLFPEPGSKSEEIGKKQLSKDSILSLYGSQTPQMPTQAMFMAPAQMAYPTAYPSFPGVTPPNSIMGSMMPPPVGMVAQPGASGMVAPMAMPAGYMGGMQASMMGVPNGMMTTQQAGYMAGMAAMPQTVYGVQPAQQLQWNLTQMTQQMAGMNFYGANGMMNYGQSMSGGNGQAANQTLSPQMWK
active: [14] -0.286
inactive: erlotinib -0.009 | [1] -0.018 | [2] 0.073 | [3] 0 | [4] 0.023 | [5] -0.2 | [6] 0.015 | [7] 0.037 | [8] 0.023 | IRAK-1-4 Inhibitor I 0.044 | ibrutinib -0.008 | [9] -0.008 | ralimetinib -0.015 | [10] -0.01 | [11] 0.024 | [12] 0.034 | [13] 0.019 | [15] -0.015 | [16] 0.002
